Drawing on PubChem BioAssay (NCI), this text covers growth for seven compounds.

Each structure is given as a SMILES string. The panel holds about 83,000 compounds, 20% with a hit somewhere; the sample as a whole holds those more often.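 48-hour exposure, single concentration, 96-well plates; percent growth endpoint where 0 means no net growth. Active: below 10.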 Values without a mark were called inactive. The source made the active and inactive calls.

What all share (experiment): NCI-60 one-dose screen, 48 h (100 = growth as untreated, 0 = no growth, -100 = all killed)
The subject of one assay is DU-145 prostate. Conditions: 10 µM unless noted.
The next assay concerns K-562 leukemia. Particulars: 10 µM unless noted.
For a further assay, the system named is MALME-3M melanoma. Conditions: 10 µM unless noted.
In another assay the test system is MDA-MB-231 breast. Conditions: 10 µM unless noted.
In the next assay the test system is RXF 393 renal. Particulars: 10 µM unless noted.
In the next assay the test system is SF-268 CNS. Particulars: 10 µM unless noted.
In another assay the test system is SF-295 CNS. Particulars: 10 µM unless noted.
The subject of a further assay is SF-539 CNS. Particulars: 10 µM unless noted.
For a further assay, the system named is UACC-257 melanoma. Particulars: 10 µM unless noted.
The test system of a further assay is M14 melanoma. Particulars: 10 µM unless noted.
Another assay deals with HCT-15 colon. Particulars: 10 µM unless noted.
In the next assay the test system is HT29 colon. Conditions: 10 µM unless noted.
Another assay concerns SNB-19 CNS. Particulars: 10 µM unless noted.
The test system of another assay is U251 CNS. Particulars: 10 µM unless noted.
The next assay relates to PC-3 prostate. Particulars: 10 µM unless noted.
The test system of another assay is SK-MEL-5 melanoma. Conditions: 10 µM unless noted.
The test system of a further assay is UACC-62 melanoma. Conditions: 10 µM unless noted.
The next assay relates to LOX IMVI melanoma. Particulars: 10 µM.
Another assay relates to SNB-75 CNS. Particulars: 10 µM unless noted.
The next assay deals with SK-MEL-28 melanoma. Particulars: 10 µM unless noted.

Take `COc1ccc2c(c1)c(/C=N/Nc1ccc3ccccc3n1)cn2C`: the growth is 36.2% with DU-145 prostate; -40.1% (active) in the assay with K-562 leukemia; 12.6% in the assay with MALME-3M melanoma; -23.1% (active) with MDA-MB-231 breast; 33.4% in the assay on RXF 393 renal; 37.2% in the assay with SF-268 CNS. In addition, the growth is -60.4% (active) in the assay on SF-295 CNS; -36.2% (active) in the assay on SF-539 CNS; 61.7% in the assay on UACC-257 melanoma; -6.98% (active) in the assay with M14 melanoma; -44.8% (active) in the assay with HCT-15 colon; -66.7% (active) in the assay with HT29 colon. Moreover, the growth in the assay on SNB-19 CNS is 71.3%; with U251 CNS, 7.9% (active); in the assay on PC-3 prostate, 7.27% (active); in the assay with SK-MEL-5 melanoma it was 23%; with UACC-62 melanoma, 20.6%; in the assay with LOX IMVI melanoma, -97.9% (active).
`CCC(C)(C)c1ccc(OCCCCCCN2CCN(c3ccncc3)CC2)cc1`: the growth in the assay on DU-145 prostate is 35.5%; in the assay with K-562 leukemia, -24.8% (active); in the assay with MALME-3M melanoma, -94.7% (active); with MDA-MB-231 breast it was -77.6% (active); with RXF 393 renal it was -62.5% (active); with SF-268 CNS, 50.5%. Besides, the growth is -78% (active) in the assay on SF-295 CNS; -72.4% (active) in the assay with SF-539 CNS; 18.4% in the assay on UACC-257 melanoma; -68.7% (active) in the assay on M14 melanoma; -55.5% (active) with HCT-15 colon; -39.8% (active) in the assay on HT29 colon. The growth is 69.6% in the assay on SNB-75 CNS; -45.7% (active) in the assay with U251 CNS; -4.93% (active) with PC-3 prostate; -99.2% (active) in the assay on SK-MEL-5 melanoma; -48% (active) in the assay with UACC-62 melanoma; -96.8% (active) in the assay with LOX IMVI melanoma. Further, the growth in the assay on SK-MEL-28 melanoma is -18.9% (active).
On to `Cn1cc(-c2nc(N)nnc2-c2c[nH]c3ccc(F)cc23)c2cc(Br)cnc21`, for which the growth in the assay with DU-145 prostate is 10.1%; with K-562 leukemia, 5.23% (active); with MALME-3M melanoma it was 21.6%; with MDA-MB-231 breast it was 5.57% (active); with RXF 393 renal, -4.53% (active); with SF-268 CNS it was 4.51% (active). Besides, the growth in the assay on SF-295 CNS was 9.21% (active); with SF-539 CNS it was -11.5% (active); with UACC-257 melanoma it was 29.8%; with M14 melanoma, -9.79% (active); in the assay on HCT-15 colon, 3.56% (active); in the assay on HT29 colon it was -50.6% (active). For the same compound, the growth in the assay on SNB-19 CNS is 22.9%; with U251 CNS, 1.09% (active); in the assay on PC-3 prostate, 8.22% (active); in the assay with SK-MEL-5 melanoma it was -81.5% (active); with UACC-62 melanoma, 13.3%; with LOX IMVI melanoma, 13.9%. Besides, the growth in the assay with SK-MEL-28 melanoma was 24%.
As to `O=C(c1ccc(OCCN2CCOCC2)cc1)C1[C@H](c2ccc(Cl)cc2)[C@@H](c2ccccc2)NC12C(=O)Nc1ccc(Cl)cc12` (stereo partly specified), the growth is 45.8% in the assay with DU-145 prostate; 4.95% (active) in the assay on K-562 leukemia; 69.3% with MALME-3M melanoma; 28.7% in the assay with MDA-MB-231 breast; 2.65% (active) with RXF 393 renal; 43.8% with SF-268 CNS. For the same compound, the growth is 27.4% with SF-295 CNS; 41.5% in the assay on SF-539 CNS; 45.4% in the assay on UACC-257 melanoma; 23.2% with M14 melanoma; 16.2% in the assay with HCT-15 colon; -75.4% (active) in the assay on HT29 colon. For the same compound, the growth in the assay with SNB-19 CNS is 41%; in the assay on U251 CNS, 25.3%; in the assay on PC-3 prostate it was 6.16% (active); in the assay on SK-MEL-5 melanoma, 51.6%; in the assay on UACC-62 melanoma, 40.1%; in the assay with LOX IMVI melanoma it was -45.5% (active). In addition, in the assay with SK-MEL-28 melanoma, the growth was 51.7%.
Consider `CCCSc1nc(Nc2ccc(S(N)(=O)=O)cc2)c(C#N)c(-c2ccc(Cl)cc2)n1`, for which the growth in the assay with DU-145 prostate is 58.7%; in the assay on K-562 leukemia it was 7.3% (active); with MALME-3M melanoma, -4.55% (active); in the assay on MDA-MB-231 breast, -55.6% (active); with RXF 393 renal, -43.4% (active); in the assay on SF-268 CNS, 66%. Besides, the growth was 1.43% (active) with SF-295 CNS; -4.39% (active) in the assay with SF-539 CNS; 54.8% with UACC-257 melanoma; 18.8% with M14 melanoma; 21.7% in the assay on HCT-15 colon; 33.6% in the assay with HT29 colon. The growth with SNB-19 CNS is 28.2%; in the assay on U251 CNS it was -14.8% (active); in the assay with PC-3 prostate it was 64.3%; in the assay on SK-MEL-5 melanoma, 55.9%; in the assay on UACC-62 melanoma, 31.1%; with LOX IMVI melanoma, -96.3% (active).
`Cc1ccc(Cc2cnc(NC(=O)c3ccc(/C=C4\SC(=S)N(C)C4=O)cc3)s2)cc1`: the growth with DU-145 prostate was 26.1%; in the assay on K-562 leukemia, 23.3%; with MALME-3M melanoma it was 25.2%; in the assay with MDA-MB-231 breast it was 41.4%; in the assay on RXF 393 renal, 29.4%; in the assay on SF-268 CNS it was 38.6%. For the same compound, the growth with SF-295 CNS was 8.52% (active); in the assay with SF-539 CNS, 12.7%; in the assay on UACC-257 melanoma, 30.4%; in the assay on M14 melanoma, 20.5%; in the assay with HCT-15 colon it was 18.7%; in the assay with HT29 colon it was 23.8%. For the same compound, the growth was 53.8% in the assay with SNB-19 CNS; 62.3% with U251 CNS; 37.3% in the assay on PC-3 prostate; 19.4% in the assay with SK-MEL-5 melanoma; 25.1% in the assay on UACC-62 melanoma; 34.3% with LOX IMVI melanoma. For the same compound, the growth in the assay with SK-MEL-28 melanoma is 42.1%.
For the compound `COc1ccc(C2(SCCNCc3cc(N(C)C)ccn3)c3ccccc3C=Cc3ccccc32)cc1`, the growth was 18.1% in the assay with DU-145 prostate; 2.08% (active) in the assay on K-562 leukemia; -1.5% (active) in the assay with MALME-3M melanoma; -29.2% (active) with MDA-MB-231 breast; 8.16% (active) in the assay with RXF 393 renal; 28.2% in the assay on SF-268 CNS. The growth with SF-295 CNS was 1.44% (active); in the assay on SF-539 CNS it was -67.7% (active); with UACC-257 melanoma it was 41.1%; with M14 melanoma, -44.7% (active); in the assay with HCT-15 colon, 2.66% (active); in the assay on HT29 colon it was -43% (active). The growth with SNB-75 CNS was 9.76% (active); in the assay with U251 CNS it was 0.439% (active); in the assay on PC-3 prostate, 13.8%; in the assay on SK-MEL-5 melanoma, -20.3% (active); in the assay with UACC-62 melanoma, 38%; with LOX IMVI melanoma, 2.34% (active). Also, the growth with SK-MEL-28 melanoma was 29.9%.
